Reference: PubChem BioAssay AID1159580 (chemical genetic matrix, 2015)
Several values for one entry are separate records, joined by “and”; a condition that tells them apart may be missing. Identical values can stand only once. Screen size: about 5,500 compounds; about 2,000 (36%) were called active. Roughly 18% stayed inconclusive and do not appear here. No stated cut-off is given here; in the data, active means normalized growth mostly below about 0.91 (no sharp cut-off); inconclusive means no clear call, values can overlap the other calls; inactive means mostly above about 0.92. The list shows a part of the results.

Test: chemical genetic growth profiling, strain panel (AID 1159580);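 further: tested at 20 µM; growth read once vehicle control cultures reached saturation at 30 °C; 1 = growth at the plate median or of vehicle wells; lower values mean less growth of the strain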
Conditions: S. cerevisiae deletion strains, growth OD

Measured: normalized growth

O=S(=O)(O)CCS
inactive: locus YAL013W, strain DEP1, hits give low values 1.01 | locus YAL021C, strain ccr4, hits give low values 0.983 | locus YAL026C, strain drs2, hits give low values 1 | locus YAL030W, strain snc1, hits give low values 0.993 | locus YBL061C, strain skt5, hits give low values 0.966 | locus YBR009C, strain hhf1, hits give low values 1.01 | locus YBR021W, strain FUR4, hits give low values 1.01 | locus YBR023C, strain chs3, hits give low values 0.989 | locus YBR171W, strain sec66, hits give low values 0.976 | locus YBR229C, strain ROT2, hits give low values 1.01 | locus YBR231C, strain swc5, hits give low values 1.01 | locus YBR279W, strain paf1, hits give low values 0.986 | locus YCL016C, strain dcc1, hits give low values 0.976 | locus YCL029C, strain bik1, hits give low values 0.993 | locus YCL069W, strain vba3, hits give low values 0.979 | locus YCR088W, strain abp1, hits give low values 0.985 | locus YDL005C, strain med2, hits give low values 0.949 | locus YDL035C, strain GPR1, hits give low values 1.02 | locus YDL040C, strain nat1, hits give low values 0.999 | locus YDL074C, strain BRE1, hits give low values 1.05 | locus YDL101C, strain DUN1, hits give low values 1.02 | locus YDL134C, strain PPH21, hits give low values 1.01 | locus YDL185W, strain tfp1, hits give low values 0.985 | locus YDL192W, strain arf1, hits give low values 0.99 | locus YDR001C, strain nth1, hits give low values 0.99 | locus YDR069C, strain doa4, hits give low values 0.992 | locus YDR101C, strain arx1, hits give low values 1.02 | locus YDR137W, strain rgp1, hits give low values 0.984 | locus YDR150W, strain NUM1, hits give low values 1.01 | locus YDR159W, strain sac3, hits give low values 0.977 | locus YDR162C, strain NBP2, hits give low values 1.01 | locus YDR195W, strain ref2 0.988 | locus YDR297W, strain sur2, hits give low values 0.989 | locus YDR318W, strain mcm21, hits give low values 0.991 | locus YDR334W, strain swr1, hits give low values 0.982 | locus YDR335W, strain msn5, hits give low values 0.981 | locus YDR388W, hits give low values 0.978 | locus YDR392W, strain spt3, hits give low values 0.928 | locus YDR502C, strain sam2, hits give low values 0.995 | locus YEL003W, strain gim4, hits give low values 0.998 | locus YEL037C, strain rad23, hits give low values 0.985 | locus YEL061C, strain CIN8 (second series), hits give low values 1.01 | locus YEL061C, strain CIN8, hits give low values 1.01 | locus YER015W, strain faa2, hits give low values 0.998 | locus YER016W, strain bim1, hits give low values 0.945 | locus YER110C, hits give low values 0.987 | locus YER111C, strain swi4, hits give low values 0.981 | locus YER155C, strain BEM2 (second series), hits give low values 1 | locus YER155C, strain BEM2, hits give low values 1.01 | locus YER167W, strain BCK2, hits give low values 0.996 | locus YFR010W, strain ubp6, hits give low values 1.01 | locus YGL078C, strain dbp3, hits give low values 0.976 | locus YGL086W, strain mad1, hits give low values 0.997 | locus YGL167C, strain pmr1, hits give low values 0.985 | locus YGL173C, strain kem1, hits give low values 0.998 | locus YGL227W, strain vid30, hits give low values 0.979 | locus YGL240W, strain doc1, hits give low values 1.01 | locus YGL248W, strain PDE1, hits give low values 1.03 | locus YGL253W, strain hxk2, hits give low values 0.986 | locus YGR135W, strain pre9, hits give low values 0.997 | locus YGR252W, strain gcn5, hits give low values 0.936 | locus YHR013C, strain ard1, hits give low values 0.927 | locus YHR027C, strain rpn1, hits give low values 1.01 | locus YHR030C, strain SLT2, hits give low values 1.01 and 0.989 | locus YHR079C, strain IRE1 (second series), hits give low values 0.989 | locus YHR079C, strain IRE1, hits give low values 0.991 | locus YHR094C, strain hxt1, hits give low values 0.991 | locus YHR129C, strain ARP1, hits give low values 1.01 | locus YHR142W, strain chs7, hits give low values 0.968 | locus YHR200W, strain rpn10, hits give low values 0.999 | locus YIL066C, strain RNR3, hits give low values 1.02 | locus YIL073C, strain SPO22, hits give low values 0.965 | locus YIL125W, strain kgd1, hits give low values 0.981 | locus YIR030C, strain dcg1, hits give low values 0.999 | locus YJL092W, strain hpr5, hits give low values 0.997 | locus YJL095W, strain BCK1 (second series), hits give low values 0.971 | locus YJL095W, strain BCK1, hits give low values 1.03 and 0.974 | locus YJL115W, strain asf1, hits give low values 0.983 | locus YJL129C, strain trk1, hits give low values 0.946 | locus YJL134W, strain LCB3, hits give low values 1.01 | locus YJL154C, strain vps35, hits give low values 0.97 | locus YJL164C, strain tpk1, hits give low values 0.991 | locus YJL166W, strain qcr8, hits give low values 1 | locus YJL168C, strain set2, hits give low values 0.992 | locus YJL187C, strain SWE1 (second series), hits give low values 1.03 | locus YJL187C, strain SWE1, hits give low values 0.986 | locus YJR043C, strain POL32, hits give low values 1.01 | locus YJR066W, strain TOR1, hits give low values 0.961
